The results in this text go back to PubChem BioAssay (NCATS).

Results filed as inconclusive are left out. Entries that show only a call come without a potency. Active and inactive are the calls of the source. Calls come from the whole dose curve; as a rule, active = well fitted cell-killing curve with a large enough effect; inconclusive = small, poorly fitted or top-dose-only effect; inactive = flat fitted curve, though single readings scatter. Bridge positions count the residues as written; N and C are the ends. Square brackets hold non-standard residues; d marks the D form. Peptide text beside a SMILES is read from it. * marks the point of attachment. ξ: configuration not given here. Octanoyl(6-Me) = CCC(C)CCCCC(=O)*; ξThr(3R) = C[C@@H](O)C(N)C(=O)O; dDab = NCC[C@@H](N)C(=O)O; Dab = NCC[C@H](N)C(=O)O
Potency is the fitted concentration of half-maximal effect.

The nature of one test: Quantitative highthroughput screen to assess conditional lethalithy of NOMO1 cells grown in RPMI1640 with untreated serum (RPMI+s) (AID 1963876). Note: nearly all actives have a fitted effect of over 35% in size. To be noted: NOMO1 AML cells in RPMI+serum, CellTiter-Glo viability, 48 h; series mostly up to 45.8 µM. The gist of the method: (§1)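 Each medium arm—HPLM with 10% dialyzed FBS, or RPMI1640 with 5 mM glucose and 10% untreated or dialyzed FBS—was screened against an 11-point, 3-fold compound titration for 48 h at 37 °C, with CellTiter-Glo luminescence as endpoint.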
(In ATP-based viability assays light output follows the ATP content of the culture.)
As for `c1cc(OCCN2CCCCC2)cc(-c2n[nH]c3ccc(-c4ncn[nH]4)cc23)c1`, the Potency result is “inactive”.

In the case of `NC(=O)c1cccc(-c2cc(Nc3ccc(OC(F)(F)F)cc3)ncn2)c1`, the Potency entry is “inactive”.

On to `O=C(O)C1CCCN(CCC=C(c2ccccc2)c2ccccc2)C1` (centres undefined), for which the Potency result is “inactive”.

On to `CCC(C)CCCCC(=O)N[C@@H](CCN)C(=O)NC(C(=O)N[C@H](CCN)C(=O)N[C@@H]1CCNC(=O)C([C@@H](C)O)NC(=O)[C@@H](CCN)NC(=O)[C@@H](CCN)NC(=O)[C@@H](CC(C)C)NC(=O)[C@H](Cc2ccccc2)NC(=O)[C@H](CCN)NC1=O)[C@@H](C)O` (stereo partly drawn) ({Octanoyl(6-Me)}-[Dab][ξThr(3R)][dDab][dDab][Dab]F[dL][dDab][dDab][ξThr(3R)]; lactam 4-C), for which the Potency entry was “inactive”.

For the molecule `Clc1ccc(C(Cn2ccnc2)OCc2c(Cl)cccc2Cl)c(Cl)c1` (centres undefined), the Potency entry is “inactive”.

For `Cc1cc(CN2CCN(c3c(Br)cnc4nc(-c5ccc(N6CCN(C)CC6)cc5)[nH]c34)CC2)no1`, the Potency result is “inactive”.

With `COc1c(N2CCNC(C)C2)c(F)cc2c(=O)c(C(=O)O)cn(C3CC3)c12` (centres undefined), the Potency entry is “inactive”.

Take `CCn1c(-c2nonc2N)nc2cnc(Oc3cccc(NC(=O)c4ccc(OCCN5CCOCC5)cc4)c3)cc21`: the Potency was 5.9 µM (active).

As to `COC(=O)[C@H](CCCN=C(N)N)NS(=O)(=O)c1ccc(C)cc1`, the Potency entry was “inactive”.

Regarding `COc1ccc2cc(-c3nc(-c4ccc(S(C)=O)cc4)[nH]c3-c3ccncc3)ccc2c1` (centres undefined), the Potency entry was “inactive”.

For the molecule `CN(C)Cc1ccc(-c2nc3cccc4c3n2CCNC4=O)cc1`, the Potency entry is “inactive”.

Take `CC(C)(C)C(=O)OCOP(=O)(COCCn1cnc2c(N)ncnc21)OCOC(=O)C(C)(C)C`: the Potency is 0.235 µM (active).

Take `CCS(=O)(=O)c1cccc(-c2cc(C(=O)NC3CCN(C)CC3)c(C)c3[nH]c4ncc(C)cc4c23)c1`: the Potency is 14.8 µM (active).

Take `O=C(Nc1cccc(Cl)c1)Nc1ncc(CCNc2ncnc3ccsc23)s1`: the Potency was 0.296 µM (active).

In the case of `COc1ccccc1OCCNCC(O)COc1cccc2[nH]c3ccccc3c12` (centres undefined), the Potency entry was “inactive”.

On to `NCCc1ccc(O)c(O)c1`, for which the Potency is 14.8 µM (active).

As to `Cc1ccccc1-n1c(Cn2nc(-c3cccc(O)c3)c3c(N)ncnc32)nc2cccc(C)c2c1=O`, the Potency was 1.18 µM (active).

Turning to `NC1CCC(N[C@@H]2C[C@H]2c2ccccc2)CC1` (some centres undefined), the Potency result is “inactive”.

In the case of `C[C@@H](NC(=O)c1ncnc(N)c1Cl)c1ncc(C(=O)Nc2cc(C(F)(F)F)c(Cl)cn2)s1`, the Potency result is “inactive”.

Regarding `C[C@H](CCC(=O)O)[C@H]1CCC2C3C[C@H](O)[C@@H]4C[C@H](O)CC[C@]4(C)C3CC[C@@]21C` (some centres undefined), the Potency entry is “inactive”.

With `COc1cc2nc(N3CCCN(C)CC3)nc(NC3CCN(Cc4ccccc4)CC3)c2cc1OC`, the Potency was 8.33 µM (active).

In the case of `Clc1ccc2c(c1)C(N1CCNCC1)=Nc1ccccc1O2`, the Potency result is “inactive”.

For the molecule `OCc1ccc(-c2ccc(-c3ccc(CO)s3)o2)s1`, the Potency result is “inactive”.

As to `CN1CCC(=C2c3ccccc3CC(=O)c3sccc32)CC1`, the Potency result was “inactive”.

The nature of the next test: Quantitative highthroughput screen to assess conditional lethalithy of NOMO1 cells grown in RPMI1640 with dialyzed fetal bovine serum (RPMI+ds) (AID 1963877). Note: nearly all actives have a fitted effect of over 30% in size. The conditions noted are these: NOMO1 in RPMI+dialyzed FBS viability, ATP luminescence, 48 h; series mostly up to 45.8 µM. The gist of the method: as §1
Take `COc1cc2c(Oc3ccc(NC(=O)C4(C(=O)Nc5ccc(F)cc5)CC4)cc3F)ccnc2cc1OCCCN1CCOCC1`: the Potency was 5.9 µM (active).

As to `Oc1ccc2ccccc2c1SSc1c(O)ccc2ccccc12`, the Potency result is “inactive”.

As to `Cc1ccc(S(=O)(=O)Nc2nc3ccccc3nc2Nc2ccc3nsnc3c2)cc1`, the Potency was 1.62 µM (active).

Regarding `Cc1cc(O)c2c(c1)C(=O)c1cccc(O)c1C2=O`, the Potency result was “inactive”.

As for `O=C1N(c2ccccc2)c2ccccc2C1(Cc1ccncc1)Cc1ccncc1`, the Potency entry is “inactive”.

Turning to `O=C(NCCCNc1nc(Nc2cccc(NC(=O)N3CCCC3)c2)ncc1I)c1cccs1`, the Potency entry was “inactive”.

`NS(=O)(=O)c1cc(Cl)c(Cl)c(S(N)(=O)=O)c1`: the Potency result was “inactive”.

Regarding `CCc1cccc2c3c([nH]c12)C(CC)(CC(=O)O)OCC3` (centres undefined), the Potency entry was “inactive”.

Turning to `CCC(=O)N[C@H]1CC[C@H](C(=O)N(C)c2ccc(-c3nc4ccccc4o3)cc2)C1`, the Potency result was “inactive”.

With `CC(C)C[C@@H](N)[C@H](O)C(=O)N[C@H](C(=O)N[C@H](C(=O)N[C@@H](CC(=O)O)C(=O)O)C(C)C)C(C)C`, the Potency result was “inactive”.

As for `CN1CCN(CCCN2c3ccccc3Sc3ccc(C(F)(F)F)cc32)CC1`, the Potency was 2.96 µM (active).

With `Cc1c(C(=O)Nc2ccc(N3C[C@@H](C)O[C@@H](C)C3)nc2)cccc1-c1ccc(OC(F)(F)F)cc1`, the Potency is 11.8 µM (active).

`CC(C)Oc1cc(Nc2nc(N[C@@H](C)c3ccc(F)cn3)ncc2Cl)[nH]n1`: the Potency was 0.833 µM (active).

Regarding `CCC(c1ccc(O)cc1)C(CC)c1ccc(O)cc1` (centres undefined), the Potency entry was “inactive”.

With `CC(C(=O)O)c1cccc(C(=O)c2ccccc2)c1` (centres undefined), the Potency result is “inactive”.

For `Cc1ccn(-c2ccc(-c3ncco3)cc2)c(=O)c1-c1ccc2nc(N)ncc2c1`, the Potency result is “inactive”.

Consider `c1cc(OCCN2CCCCC2)cc(-c2n[nH]c3ccc(-c4ncn[nH]4)cc23)c1`, for which the Potency entry is “inactive”.

Consider `NC(=O)c1cccc(-c2cc(Nc3ccc(OC(F)(F)F)cc3)ncn2)c1`, for which the Potency result is “inactive”.

As for `O=C(O)C1CCCN(CCC=C(c2ccccc2)c2ccccc2)C1` (centres undefined), the Potency result was “inactive”.

As to `CCC(C)CCCCC(=O)N[C@@H](CCN)C(=O)NC(C(=O)N[C@H](CCN)C(=O)N[C@@H]1CCNC(=O)C([C@@H](C)O)NC(=O)[C@@H](CCN)NC(=O)[C@@H](CCN)NC(=O)[C@@H](CC(C)C)NC(=O)[C@H](Cc2ccccc2)NC(=O)[C@H](CCN)NC1=O)[C@@H](C)O` (stereo partly drawn) ({Octanoyl(6-Me)}-[Dab][ξThr(3R)][dDab][dDab][Dab]F[dL][dDab][dDab][ξThr(3R)]; lactam 4-C), the Potency entry is “inactive”.

In the case of `Clc1ccc(C(Cn2ccnc2)OCc2c(Cl)cccc2Cl)c(Cl)c1` (centres undefined), the Potency result is “inactive”.

With `Cc1cc(CN2CCN(c3c(Br)cnc4nc(-c5ccc(N6CCN(C)CC6)cc5)[nH]c34)CC2)no1`, the Potency was 1.05 µM (active).

Consider `COc1c(N2CCNC(C)C2)c(F)cc2c(=O)c(C(=O)O)cn(C3CC3)c12` (centres undefined), for which the Potency entry is “inactive”.

`CCn1c(-c2nonc2N)nc2cnc(Oc3cccc(NC(=O)c4ccc(OCCN5CCOCC5)cc4)c3)cc21`: the Potency is 1.18 µM (active).

On to `COC(=O)[C@H](CCCN=C(N)N)NS(=O)(=O)c1ccc(C)cc1`, for which the Potency result is “inactive”.

In the case of `COc1ccc2cc(-c3nc(-c4ccc(S(C)=O)cc4)[nH]c3-c3ccncc3)ccc2c1` (centres undefined), the Potency result is “inactive”.

In the case of `CN(C)Cc1ccc(-c2nc3cccc4c3n2CCNC4=O)cc1`, the Potency entry is “inactive”.

Consider `CC(C)(C)C(=O)OCOP(=O)(COCCn1cnc2c(N)ncnc21)OCOC(=O)C(C)(C)C`, for which the Potency was 0.418 µM (active).

On to `CCS(=O)(=O)c1cccc(-c2cc(C(=O)NC3CCN(C)CC3)c(C)c3[nH]c4ncc(C)cc4c23)c1`, for which the Potency was 11.8 µM (active).

Regarding `O=C(Nc1cccc(Cl)c1)Nc1ncc(CCNc2ncnc3ccsc23)s1`, the Potency was 0.332 µM (active).

In the case of `COc1ccccc1OCCNCC(O)COc1cccc2[nH]c3ccccc3c12` (centres undefined), the Potency result was “inactive”.

On to `NCCc1ccc(O)c(O)c1`, for which the Potency is 14.8 µM (active).

Take `Cc1ccccc1-n1c(Cn2nc(-c3cccc(O)c3)c3c(N)ncnc32)nc2cccc(C)c2c1=O`: the Potency was 2.35 µM (active).

`NC1CCC(N[C@@H]2C[C@H]2c2ccccc2)CC1` (some centres undefined): the Potency entry was “inactive”.

Take `C[C@@H](NC(=O)c1ncnc(N)c1Cl)c1ncc(C(=O)Nc2cc(C(F)(F)F)c(Cl)cn2)s1`: the Potency entry was “inactive”.

`C[C@H](CCC(=O)O)[C@H]1CCC2C3C[C@H](O)[C@@H]4C[C@H](O)CC[C@]4(C)C3CC[C@@]21C` (some centres undefined): the Potency result was “inactive”.

Consider `COc1cc2nc(N3CCCN(C)CC3)nc(NC3CCN(Cc4ccccc4)CC3)c2cc1OC`, for which the Potency was 5.26 µM (active).

In the case of `Clc1ccc2c(c1)C(N1CCNCC1)=Nc1ccccc1O2`, the Potency entry was “inactive”.

For `OCc1ccc(-c2ccc(-c3ccc(CO)s3)o2)s1`, the Potency result is “inactive”.

Regarding `CN1CCC(=C2c3ccccc3CC(=O)c3sccc32)CC1`, the Potency result was “inactive”.
